According to PubChem BioAssay (EPA / NIEHS):
Activity calls are given as the source filed them. How the source made its calls: active means hit-call score of the fitted dose curve at least 0.9, where 1 is the maximum; inactive means score below 0.9.

Read-out: Pro-epidermal growth factor (Homo sapiens) (UniProt P01133)
Assay: LTEA_HepaRG_EGF: Life Technologies and Expression Analysis (LTEA) Assay for Epidermal growth factor (EGF) using HepaRG (AID 2283489)
Details: mRNA level, 48 h; actives raise or lower the signal
Description: LTEA_HepaRG is a cell based, multiplexed-readout assay that uses HepaRG, a human liver cell line, with measurements taken at 48 hours after chemical dosing on a 96-well plate.LTEA_HepaRG_EGF is one of 102 assay component(s) measured in the LTEA HepaRG cell culture assay. It is a marker of Cell proliferation, survival, death.Data from the assay component LTEA_HepaRG_EGF was analyzed into 1 endpoint. This assay endpoint, LTEA_HepaRG_EGF, was analyzed with bidirectional fitting relative to DMSO as the negative control and baseline of activity. Using a type of inducible reporter, measures of mRNA induction for gain or loss-of-signal activity can be used to understand regulation of transcription factor activity. To generalize the intended target to other relatable targets, this assay endpoint is annotated to the growth factor intended target family, where the subfamily is EGF-like domain.
A total of 1060 chemcials from the ToxCast library were tested in eight-point concentration-response experiments. Cell culture and cytotoxicity assays were conducted at Thermo Fisher Scientific's Custom Services facility (Madison, WI). A single lot of human HepaRG cells (Thermo Fisher Scientific, Frederick, MD) was used for the cell culture experiments. 96-well format collagen type I coated plates of human HepaRG cells were prepared using established methods. Briefly, cryopreserved HepaRG cells were thawed, plated at a density of approximately 100,000 cells/well in HepaRG Thaw, Plate, and General Purpose media (HPRG770, Thermo Fisher Scientific), and incubated for 48 hours. 0.5% DMSO was selected as vehicle control to balance the requisite need of DMSO in HepaRG cultures to maintain differentiation (for example, baseline metabolism, proportions of hepatocytes vs. cholangiocytes), while enabling further hepatic receptor pathway activation (for example, PXR and CAR) in response to chemical exposure. 48 hours after plating, the culture medium was replaced with HepaRG Serum-Free Incudtion Media. Cells were exposed to each test chemical in duplicate and maintained in CO2 incubators for another 48 hours. Chemical plates were thawed to room temperature and 200x concentrations of treatment groups were prepared. 8-point conentration-reponse curves were made with the highest exposure at 100 uM, followed by half-log dilutions, all in 0.5% DMSO. Each test plate contained variouse controls, induction positive controls (1mM phenobarbital), cytotoxicity positive controls ([…] aflatoxin B1), vehicle controls (0.5% DMSO), and total lysis controls (0.5% DMSO). Cell morphology images were taken using an Essen IncuCyte FLR automated microscope, with six 96-well plates imaged in about 24 minutes. Images were captured and exported and JPEG files. Spent culture media was transfered to black-well plates for the LDH assay, and remaining media was sorted at -80 C for later use. Cells were treated with RLT buffer and frozen until shipped for gene expression analysis. Total RNA was isolated from the cell suspension in 75 uL of Buffer RLT (Qiagen, Germantown, MD 20874) by Quintiles/Expression Analysis (Durham, NC) using a custom isolation procedure. Total RNA from each plate well was transferred to a preamplification plate. Fluidigm's 96.96 Dynamic ArrayTM (Fluidigm, Amsterdam, the Netherlands) technology was used for gene expression analyses by quantitative reverse transcription polymerase chain reaction (qRT-PCR, performed by Quintiles/Expression Analysis, Durham, NC)89. Standard TaqManTM Assays (Applied Biosystems/ThermoFisher Scientific, Foster City, CA) were used to assess the expression of 93 genes selected based on their selectivity and sensitivity to important hepatic receptors known to be modulated by environmental chemicals; importance in human hepatocyte functionality; and hepatotoxicity. […]

SMILES | AC50 | outcome
COc1cc(C(C)C)c2c(c1)S(=O)(=O)N(COc1cc(=O)n3cccc(OCCN4CCCCC4)c3n1)C2=O | 8.03 µM (active) | 
CCc1cccc(CC)c1N |  | inactive
COc1cc2c(c(OC)c1OC)-c1ccc(OC)c(=O)cc1[C@@H](NC(C)=O)CC2 |  | inactive
OC(CCl)CCl |  | inactive
NC(=O)N(O)[C@@H]1COc2cc(OCc3ccccc3)ccc21 |  | inactive
O=C1CN(N=Cc2ccc([N+](=O)[O-])o2)C(=O)N1 |  | inactive
CCCCCOC(C)=O |  | inactive
CC[C@H](C)C(=O)O[C@H]1C[C@H](O)C=C2C=C[C@H](C)[C@H](CC[C@@H](O)C[C@@H](O)CC(=O)O)[C@H]21 |  | inactive
CCCCN1C(=O)[C@@H]([C@H](O)C2CCCCC2)NC(=O)C12CCN(Cc1ccc(Oc3ccc(C(=O)O)cc3)cc1)CC2 | 9.39 µM (active) | 
CCCCCCCCCCCCCCCCOS(=O)(=O)O |  | inactive
O=C(O)c1ccc2c(c1)nc(C(=O)NC1CCN(C3CC3)CC1)n2Cc1cc(-c2ccc(Cl)s2)on1 |  | inactive
O=c1[nH]cnc2c1ncn2[C@H]1CC[C@@H](CO)O1 |  | inactive
C=CN1CCCC1=O |  | inactive
CCCCC(CC)C(=O)OCCOCCOCCOC(=O)C(CC)CCCC (stereo not given) |  | inactive
OCCOCCOCCO |  | inactive
COS(C)(=O)=O |  | inactive
c1ccc2ncccc2c1 |  | inactive
NC(=O)NN=Cc1ccc([N+](=O)[O-])o1 | 50 µM (active) | 
O=C(NO)C1(NS(=O)(=O)c2ccc(Oc3ccc(F)cc3)cc2)CCOCC1 |  | inactive
Cn1c(=O)c2[nH]cnc2n(C)c1=O |  | inactive

SMILES | AC50 | outcome
Cc1ncc([C@@H](CCCCCCc2ccc3c(n2)NCCC3)CC(=O)O)cn1 |  | inactive
CCCCCCCCN(C)C |  | inactive
CNC(C)=O |  | inactive
Cc1nccn1-c1ccc(Sc2cccc(C3(C(N)=O)CCOCC3)c2)cc1 | 32.8 µM (active) | 
CCN(CC)C(=S)SSC(=S)N(CC)CC |  | inactive
O=C(O)c1cccc(C(=O)O)c1 |  | inactive
CC(C)c1nnc2ccc(-c3ocnc3-c3cc(F)ccc3F)cn12 |  | inactive
CC1(C)C(=O)N(Cl)C(=O)N1Cl |  | inactive
O=S1(=O)CCCO1 |  | inactive
OCc1ccccc1 |  | inactive
CCCCCCCCCCCCCCO |  | inactive
CCCCOC(=O)c1ccccc1 |  | inactive
Cn1cc[nH]c1=S |  | inactive
CCOC(N)=O |  | inactive
CCCCCCCCCC |  | inactive
CCCCCCCC1CCC(=O)O1 (stereo not given) |  | inactive
OC(Cn1cncn1)(Cn1cncn1)c1ccc(F)cc1F |  | inactive
Cc1nc(-c2ccccn2)ncc1C(=O)Nn1cc(C)c2cc(F)ccc21 |  | inactive
c1ccc(C(O[C@@H]2CCCN(CCc3ccc4c(c3)OCO4)C2)c2ccccc2)cc1 |  | inactive
CCCOc1ccc(S(=O)(=O)N2CCN(CC)CC2)cc1-c1nc2c(CC)n(Cc3ccccn3)nc2c(=O)[nH]1 |  | inactive
